Records with an inconclusive call do not appear. Unmarked numbers belong to inactive results. The source made the active and inactive calls. Calls come from the whole dose curve; as a rule, active = well fitted activation curve with a large enough effect; inconclusive = small, poorly fitted or top-dose-only effect; inactive = no such curve, though single readings can be large or run the other way.
Assay: Activators of T cell receptors: Hit Validation; for activation: 0% is about no effect
Settings: primary human leukocytes, cytokine release by HTRF, 48 h
Source text: Normally activation of naive T cells requires two signals. 1. A signal through the T cell receptor (TCR) which provides antigen specificity to the response. 2. Signals through co-stimulatory molecules, which are necessary for proliferation, survival and cytokine production. In the absence of co-stimulatory signals T cells are not effectively activated, and may even be rendered anergic or unresponsive to subsequent signaling. This lack of costimulation has been shown in multiple model systems to be a major factor in the limited strength and effectiveness of anti-tumor T cell responses. The goal of this project is to identify small molecule compounds that will stimulate T cell activation in the presence of TCR signaling but in the absence of co-stimulatory signals, thereby allowing activation of naive T cells in the absence of co-stimulation. Identification of such compounds would have clear experimental and clinical applications in instances where desirable antigen-specific immune responses are not generated due to a lack of co-stimulation, for example in the generation of anti-tumor responses.
In collaboration between the National Cancer Institute and NIH Chemical Genomics Center, a high-throughput amenable screen was developed to discover small molecules that co-stimulate and activate human T cell receptors. The screen will be carried out using a novel homogeneous time resolved fluorescence energy transfer (HTRF) assay to measure production of the cytokine IL-2 by activated T cells and will be tested against the NIH Molecular Libraries Small Molecule Repository (MLSMR). This is the same assay tested against the hits identified in the primary screen.
NIH Chemical Genomics Center [NCGC]
NIH Molecular Libraries Probe Centers Network [MLPCN]
Assay Submitter (PI): Richard Hodes, National Cancer Institute, NIH
Primary human leukocytes are incubated with a-CD3 beads and compounds for 48 hr. The amount of secreted IL-2 is then assayed with a HTRF IL-2 kit. The presence of IL-2 cytokine captures the detection reagents and brings the a-IL-2-K and a-IL-2-d2 into close proximity. Upon excitation with 320nm light, the europium cryptate is capable of transferring energy to acceptor molecules within close proximity, resulting in acceptor molecule emission at 665nm.
Potency is the fitted concentration of half-maximal effect.

Row | SMILES | Potency
1 | CN(C)c1ccc(/C=C/c2cc[n+](C)c3ccccc23)cc1 | 7.91 µM (active)
2 | C=C(C)[C@@]12OC3(c4ccccc4)O[C@@H]1C1[C@@H]4O[C@]4(CO)[C@@H](O)[C@]4(O)C(=O)C(C)=C[C@H]4[C@@]1(O3)[C@H](C)[C@H]2OC(=O)/C=C/C=C/c1ccccc1 (stereo not given in full) | 0.002 µM (active)

Same assay, conditions: primary human leukocytes, cytokine release by HTRF, 48 h; TCR-stimulated with anti-CD3 beads

Row | SMILES | Potency
3 | CN(C)c1ccc(/C=C/c2cc[n+](C)c3ccccc23)cc1 | 6.28 µM (active)

Same assay, conditions: primary human leukocytes, cytokine release by HTRF, 48 h; at 46.1 µM (top of the series)

Row | SMILES | activation
4 | COc1ccc(N/N=C/c2c(O)n(-c3ccc(C)c(C)c3)c(=O)[nH]c2=O)cc1 | 11.6%
5 | CCC(C)n1c(O)c(C=NC(C)c2ccccc2)c(=O)[nH]c1=S (stereo not given) | 6.34%
6 | COc1ccc(/C=C/C(=O)c2c(O)n(CCC3=CCCCC3)c(=O)[nH]c2=O)cc1 | 2.49%
7 | C#C[C@]1(O)CC[C@H]2[C@@H]3CCC4=CC(=O)CC[C@]4(C)[C@H]3CC[C@@]21C | -6.05%

Same assay, conditions: primary human leukocytes, cytokine release by HTRF, 48 h; at 46.1 µM (top of the series); TCR-stimulated with anti-CD3 beads

Row | SMILES | activation
8 | CC(C)[C@]12CC(=O)[C@H](C)[C@H]1C2 | -2.87%
9 | Cc1ccc(OC(F)F)c(N2C(=O)C3C4CCC(O4)C3C2=O)c1 (stereo not given) | -0.91%
10 | Nc1cc(Cl)cc(Cl)c1 | -3.76%
